Hits are enriched below; roughly 27% of the tested compounds scored in any of these assays.
CYP2C9 inh = inhibitors of human CYP2C9 | P11712 | CYP2C9 Supersomes, luciferin-H conversion, luminescence | inhibition, % at 5 µM | 96,000 compounds, 20% hits | AID 777;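 active means blocking of liver enzyme CYP2C9 beyond about 50% at 5 µM, limit read from the data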
sEH act = soluble epoxide hydrolase (human) activation. P34913. AID 717. purified human sEH enzymatic activity, activator screen. 91,000 compounds, 0.04% hits. activation, % at 2 µM; in the data active means activation above about 37%
CYP2C19 inh = human CYP2C19 inhibition | P33261 | CYP2C19 Supersomes, luciferin-H EGE luminescence, 30 min | inhibition, % at 5 µM | 96,000 compounds, 21% hits;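 active means CYP2C19 inhibition above a set limit at 5 µM in the primary screen, cut at about 50% in these data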;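 further: plate controls were negative control wells for no effect and 2.5 mM tranylcypromine positive control for full effect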
Target sequence (P33261 whole entry, looked up): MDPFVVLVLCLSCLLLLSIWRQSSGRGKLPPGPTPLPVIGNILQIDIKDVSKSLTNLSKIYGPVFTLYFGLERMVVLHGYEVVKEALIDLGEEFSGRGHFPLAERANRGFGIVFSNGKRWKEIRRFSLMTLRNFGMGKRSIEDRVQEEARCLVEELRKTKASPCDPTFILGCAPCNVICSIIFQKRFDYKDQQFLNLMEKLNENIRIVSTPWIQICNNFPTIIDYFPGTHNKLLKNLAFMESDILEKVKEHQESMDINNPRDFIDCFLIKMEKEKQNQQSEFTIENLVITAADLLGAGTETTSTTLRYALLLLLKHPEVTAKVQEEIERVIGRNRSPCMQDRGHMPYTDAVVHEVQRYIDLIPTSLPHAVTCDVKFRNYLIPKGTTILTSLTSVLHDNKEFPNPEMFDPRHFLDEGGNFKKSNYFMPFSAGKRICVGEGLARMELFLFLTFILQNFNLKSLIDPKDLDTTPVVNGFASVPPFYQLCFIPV
CYP2C19 act = increases human CYP2C19 enzyme activity | 96,000 tested, under 10 active | activation factor at 5 µM | P33261 | recombinant CYP2C19, luciferin-H EGE luminescence; active compounds read high; 0 = fully inhibited enzyme, 1 = untreated enzyme | AID 1025;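 active means activation factor of at least 2 at 5 µM in the primary screen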;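 further: 0 = wells with 2.5 mM tranylcypromine and 1 = vehicle-only wells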
CYP2C9 activ = increases human cytochrome P450 2C9 activity | P11712 | recombinant CYP2C9, luciferin-H conversion, luminescence; active compounds read high; factor 1 = untreated enzyme, 0 = blocked | activation factor at 5 µM | 96,000 compounds, 1.4% hits | AID 1024;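 active means activation factor of 2 or more for CYP2C9 at a 5 µM dose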;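 further: 0 = sulfaphenazole-blocked wells and 1 = vehicle-only wells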
sEH inh = blocks human soluble epoxide hydrolase activity. inhibition, % at 2 µM. P34913. 91,000 compounds, 0.34% hits. recombinant human sEH enzymatic activity assay; in the data active means inhibition above about 80%
* marks the source's active call; other numbers are inactive results; · = no result shown.

SMILES	CYP2C9 inh	sEH act	CYP2C19 inh	CYP2C19 act	CYP2C9 activ	sEH inh
O=S(=O)(NCc1cn2ccsc2n1)c1cccs1	23	14	25	0.8	0.8	-12
O=C(NCCN1CCOCC1)c1cnn2c(-c3ccccc3)cc(-c3ccccc3)nc12	36	13	57*	0.4	0.6	-13
CC(C)OC(=O)c1c2nc3ccccc3nc2n2c1[nH]c(=O)c1ccccc12	15	5	-7	1.1	0.9	-5
CCC(=O)N1CCN=C1SCc1ccccc1Cl	-48	3	70*	0.3	1.5	0
CC(C)CCNC(=O)COC(=O)c1ccc(Br)o1	26	-3	50	0.5	0.7	4
Cc1sc2nc(SCc3nc(-c4cccs4)no3)n(-c3ccccc3)c(=O)c2c1C	66*	-6	20	0.8	0.3	9
Cc1ccc(S(=O)(=O)N(C)CCCC(=O)n2nc(C)cc2C)cc1	-89	-7	89*	0.1	1.9	8
COc1ccc(CN(C(=O)CSc2nnc(-c3ccccc3C)o2)c2ccc(F)cc2)cc1	·	4	·	·	·	-1
O=S(=O)(Nn1cnnc1)c1ccccc1	·	13	·	·	·	-8
Cn1nc(-c2ccc(C(=O)N3CCN(Cc4ccccc4)CC3)cc2)c2ccccc2c1=O	73*	-4	69*	0.3	0.3	3
O=C(NCc1ccc(OC(F)(F)F)cc1)C12CN(Cc3ccccc3)CC1C(c1cccc([N+](=O)[O-])c1)=NO2 (centres undefined)	57*	2	76*	0.2	0.4	-4
CCc1nccn1S(=O)(=O)c1ccc(Br)cc1Br	59*	·	92*	0.1	0.4	·
O=S(=O)(NC1CCCC1)c1ccc(Br)s1	61*	10	96*	0	0.4	-10
COCCCn1c(SCc2ccc(OC)cc2)nc2cc(OC)c(OC)cc2c1=N	72*	3	55*	0.5	0.3	0
CCOC(=O)/C=C1\SCC(=O)N1CC(=O)NC12CC3CC(CC(C3)C1)C2	13	-6	19	0.8	0.9	9
CCc1ccc(NC(=O)CSc2nnc(COc3ccc4c(c3)CCCC4)o2)cc1	40	6	25	0.8	0.6	-9
COc1ccc(OC)c(C2=Nn3c(nnc3C3CCCCC3)SC2)c1	78*	1	94*	0.1	0.2	1
COc1ccc(CCNC(=O)CSc2nc3cc(Cl)ccc3o2)cc1OC	66*	25	25	0.8	0.3	-27
CS(=O)(=O)N1CCN(c2ccccc2NC(=O)c2ccc(-c3ccc(Cl)cc3Cl)o2)CC1	50*	5	25	0.8	0.5	-6
Cc1c(O)ccc(C(=O)COc2ccccc2F)c1O	-2	-1	69*	0.3	1	1
CC(=O)c1ccc(-c2nc3ccccc3n2C)o1	28	14	61*	0.4	0.7	-9
CCOc1ccc(Br)cc1/C=N/NC(=O)c1ccncc1	83*	-9	91*	0.1	0.2	11
CC(OC(=O)CCc1nc2ccccc2c(=O)[nH]1)C(=O)NCc1ccc2c(c1)OCO2 (centres undefined)	·	0	·	·	·	1
c1ccc(CC2CCN(C(c3cccs3)c3nnnn3C3CCCC3)CC2)cc1 (centres undefined)	88*	18	68*	0.3	0.1	-17
Cc1ccc(NC(=O)CCNS(=O)(=O)c2ccc3c(c2)oc(=O)n3C)c(C)c1	-22	·	11	0.9	1.2	·
SMILES	CYP2C9 inh	sEH act	CYP2C19 inh	CYP2C19 act	CYP2C9 activ	sEH inh
CC(Nc1ccc(Br)cc1)C(=O)N/N=C/c1ccccc1OCc1ccccc1 (centres undefined)	95*	4	89*	0.1	0	-3
CCOC(=O)c1ccc2[nH]c3c(c2c1)CCCC3C(=O)OCC (centres undefined)	82*	5	89*	0.1	0.2	-2
COc1ccc(C(=O)Nc2cccc(C(C)=O)c2)c(OC)c1OC	15	-6	63*	0.4	0.8	6
CCc1c(-c2ccccc2)nc2nc(C)c(C)nn12	-17	-8	1	1	1.2	6
CCCS(=O)(=O)N1CCN(C(=O)c2cccc(OC)c2)CC1	11	·	78*	0.2	0.9	·
Cc1cccc(NC(=O)Cn2cnc3sc(C)c(S(=O)(=O)N4CCC(C)CC4)c3c2=O)n1	·	-11	·	·	·	11
Cc1cc(C)c(S(=O)(=O)c2ccccc2)c(OC(=O)c2cc(F)c(F)cc2Cl)n1	7	-4	3	1	0.9	5
O=C1CSC(c2cccs2)N1c1ccccc1 (centres undefined)	21	13	55*	0.5	0.8	-14
Clc1ccc(Br)cc1-c1nc(-c2cccnc2)no1	·	13	·	·	·	-15
O=C1OCc2cc(NS(=O)(=O)c3cccs3)ccc21	89*	-3	76*	0.2	0.1	7

Assay outcomes as filed in PubChem.
